Laboratory results from PubChem BioAssay AID504332 (National Center for Advancing Translational Sciences (NCATS), 2011).
Screen size: about 350,000 compounds; about 31,000 (8.9%) were called active. Roughly 15% stayed inconclusive and do not appear here. The call rests on the fitted dose curve; in most records, active means well fitted inhibition curve with a large enough effect; inconclusive means small, poorly fitted or top-dose-only effect; inactive means no such curve, though single readings can be large or run the other way. Shown is part of a subset that was picked to be rich in actives.

Target: Histone-lysine N-methyltransferase EHMT2 (Homo sapiens) (UniProt Q96KQ7)
Sequence (Q96KQ7 913-1193 limits assumed): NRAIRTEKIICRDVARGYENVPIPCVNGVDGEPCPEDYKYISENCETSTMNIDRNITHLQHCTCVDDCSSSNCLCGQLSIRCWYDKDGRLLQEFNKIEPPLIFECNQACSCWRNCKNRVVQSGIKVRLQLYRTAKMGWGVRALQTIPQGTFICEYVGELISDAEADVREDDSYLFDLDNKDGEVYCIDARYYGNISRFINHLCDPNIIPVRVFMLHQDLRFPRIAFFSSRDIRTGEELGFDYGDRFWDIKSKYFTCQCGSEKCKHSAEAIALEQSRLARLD
Assay: qHTS Assay for Inhibitors of Histone Lysine Methyltransferase G9a; further: nearly all actives have a fitted effect of over 75% in size
Conditions: G9a H3K9 monomethylation, AlphaScreen, 2 h; series mostly up to 59 µM; activity, negative = inhibition: at the top concentration
Summary of the method: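 G9a (20 nM) was preincubated 15 min with compound, then reacted 2 h at room temperature with 500 nM biotin-H3K9 peptide and 20 µM SAM. Monomethyl-H3K9 detected by AlphaScreen using anti-H3K9me1 antibody.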
On the % scale 0 is the no-effect control and ±100 the full control effect; potency means the concentration at half of the fitted maximal effect.

| SMILES | Potency | activity, negative = inhibition |
| --- | --- | --- |
| CC(=O)NC(=S)NNC(=O)c1ccc(Br)cc1 | 8.91 µM (active) |  |
| Brc1ccc(OCCn2ccnc2)cc1 |  | -9.05% (inactive) |
| O=C(Nc1cccc(NC(=O)N2CCN(c3ccccc3)CC2)c1)N1CCN(c2ccccc2)CC1 |  | -38.9% [at 102 µM] (inactive) |
| c1ccc2cc(CCCc3cc4ccccc4cn3)ncc2c1 |  | 5.78% [at 0.501 µM] (inactive) |
| COc1cc(C(c2c(NC(=O)c3ccco3)sc(C)c2C)N2CCOCC2)cc(OC)c1OC (stereo unspecified) | 50.1 µM (active) |  |
| Cc1ccc(C)c(NC(=S)NCC(c2cccnc2)N2CCOCC2)c1 (stereo unspecified) |  | 2.92% [at 102 µM] (inactive) |
| CCCCn1c(N)c(N(CCOC)C(=O)c2sc3ccccc3c2Cl)c(=O)[nH]c1=O |  | 0.384% [at 0.501 µM] (inactive) |
| CCCc1cc(=O)[nH]c(SCC(=O)c2c(N)n(CC(C)C)c(=O)n(C)c2=O)n1 |  | -10.6% [at 102 µM] (inactive) |
| CCC1=C/C(=C\c2ccc3c(c2)OCO3)C(=O)S1 | 11.2 µM (active) |  |
| COC(=O)Cn1cc(C(=O)c2cccs2)c2ccccc21 |  | 10.8% [at 12.7 µM] (inactive) |
| Cc1cc(NS(=O)(=O)c2ccc(NC(=O)c3ccccc3C)cc2)nc(C)n1 |  | 2.07% (inactive) |
| Cc1ccc(CSc2nc3ccsc3c(=O)n2CCC(C)C)cc1 |  | 65.3% (inactive) |
| Brc1ccc(C2=CC(c3ccco3)n3ncnc3N2)cc1 (stereo unspecified) | 12.6 µM (active) |  |
| O=C(COc1ccccc1)Nc1ccc(C(=O)N2CCCC2)cc1 |  | 54.3% [at 102 µM] (inactive) |
| Cc1nn(-c2ccccc2)c(Cl)c1/C=C/C(=O)c1ccc(O)cc1 | 15.8 µM (active) |  |
| CCc1cccc(C)c1Nc1c(-c2ccc(N(C)C)cc2)nc2ncccn12 | 8.91 µM (active) |  |
| CCOC(=O)N1CCN(Cc2nc3cc(NC(C)=O)ccc3n2C)CC1 |  | 18.2% [at 102 µM] (inactive) |
| O=C(Nc1ncccc1O)c1ccc(S(=O)(=O)N2CCCCCC2)cc1 |  | 5.43% [at 102 µM] (inactive) |
| COc1ccc(CCNC(=O)COc2ccc3c(c2)OCO3)cc1 |  | 13.4% [at 2.33 µM] (inactive) |
| O=C(NCCCN1CCCC1=O)C(=O)NCC1OCCN1S(=O)(=O)c1ccc(Br)cc1 (stereo unspecified) |  | 30.6% [at 102 µM] (inactive) |
| Cc1cccc(C)c1NC(=O)CNC(=O)c1ccc2c(c1)OCCO2 |  | -11.7% (inactive) |
| COc1cc(C(=O)N2CCN(C(=O)COc3cccc(C)c3)CC2)cc(OC)c1OC |  | 3.42% (inactive) |
| COCCNC(=O)/C(C#N)=C/c1cccc(OCc2ccccc2)c1 |  | 2.45% [at 102 µM] (inactive) |
| O=C(CC1C(=O)NCCN1CC(c1ccccc1)c1ccccc1)NCCc1cn[nH]c1 (stereo unspecified) | 44.7 µM (active) |  |
| COc1ccc2c(-c3ccccc3)cc(SCC(=O)N(C)C3CCS(=O)(=O)C3)nc2c1 (stereo unspecified) |  | -40.4% (inactive) |
| C=CCn1c(SCC(=O)NC23CC4CC(CC(C4)C2)C3)nc(O)cc1=O |  | 18.6% (inactive) |

| SMILES | Potency | activity, negative = inhibition |
| --- | --- | --- |
| Cc1ccsc1-c1cc(C(=O)O)c2c(ccc3ccccc32)n1 |  | -17.8% (inactive) |
| CSc1nc(Nc2ccc(F)cc2)cc(-c2ccccc2)n1 |  | 18.2% (inactive) |
| COC(=O)c1cc(-c2cccs2)nc2ccccc12 |  | 17% [at 2.33 µM] (inactive) |
| NC(=O)CCN1CCN(S(=O)(=O)/C=C/c2ccccc2)CC1 |  | 29% [at 102 µM] (inactive) |
| CC(=O)c1nc2ccccc2n1Cc1ccccc1 |  | 4.37% [at 102 µM] (inactive) |
| COc1ccc(N2CCN(S(=O)(=O)c3cc4c5c(c3)C(C)C(=O)N5CCC4)CC2)cc1 (stereo unspecified) | 44.7 µM (active) |  |
| CC(=O)N1c2ccccc2N(Cc2ccc([N+](=O)[O-])cc2)C(=O)C1(C)C |  | 6.61% (inactive) |
| CCC(=O)Nc1ccc2nc(C)n(Cc3ccccc3Cl)c(=O)c2c1 |  | 6.34% (inactive) |
| COC(=O)c1ccc(C2C(C(=O)Nc3ccccc3)=C(C)Nc3nc4ccccc4n32)cc1 (stereo unspecified) |  | -7.28% (inactive) |
| CCN(CC(=O)NCc1cccs1)C(=O)/C=C/c1ccc(C)cc1 |  | 9.99% [at 12.7 µM] (inactive) |
| CC(C)(C)N(CC#CCC(O)(c1ccccc1)C1CCCC1)CCO (stereo unspecified) | 10 µM (active) |  |
| Cc1nn(-c2nc(-c3ccccc3)cc(C(F)(F)F)n2)c(C)c1Cl |  | 32% (inactive) |
| CCN(C(=O)COC(=O)c1c(C)nn(-c2ccccc2)c1Cl)c1c(N)n(Cc2ccccc2)c(=O)[nH]c1=O |  | -45.7% [at 102 µM] (inactive) |
| Cn1ccc2cc(S(=O)(=O)N3CCCC(C(=O)NCc4ccccc4F)C3)ccc21 (stereo unspecified) |  | 8.59% (inactive) |
| COc1ccc(C)cc1NC(=O)c1cc(-c2ccccc2)nc2c1cnn2C(C)C |  | 0.616% [at 12.7 µM] (inactive) |
| Cc1ccc(Oc2ccc(N)cc2)cc1 | 50.1 µM (active) |  |
| FC(F)(F)c1nnc2sc(-c3ccco3)nn12 |  | -3.47% (inactive) |
| CCOc1ccc(N2CC(C(=O)NCCN3C(=O)S/C(=C\c4cccnc4)C3=O)CC2=O)cc1 (stereo unspecified) | 39.8 µM (active) |  |
| COc1ccccc1CNc1nc(-c2c(C)noc2C)nc2ccccc12 |  | -6.92% [at 0.501 µM] (inactive) |
| O=C(Oc1ccc(F)cc1)N1CCOCC1 |  | 21.7% (inactive) |
| CN1CCN(S(=O)(=O)c2ccc(Nc3ccc(F)cc3)nc2)CC1 |  | -33.3% [at 102 µM] (inactive) |
| Cc1cccc(C(=O)NC(=S)N(C)C2CCCCC2)c1 |  | -7.56% [at 102 µM] (inactive) |
| O=C(Cn1cnc2ccccc2c1=O)Nc1cccc(S(=O)(=O)N2CCCCC2)c1 |  | 6.9% [at 102 µM] (inactive) |
| CCOC(=O)c1c(-c2ccccc2)csc1NC(=S)NC(=O)c1ccccc1 |  | -11.6% (inactive) |
| CC(=O)NC(CC(=O)Nc1cccc(S(=O)(=O)N2CCCC2)c1)c1ccccc1 (stereo unspecified) |  | 1.42% [at 102 µM] (inactive) |
| O=C(/C=C/c1ccccc1)c1ccoc1 |  | 10.3% [at 12.7 µM] (inactive) |

| SMILES | Potency | activity, negative = inhibition |
| --- | --- | --- |
| Cc1ccc(-c2nnc(Nc3ccc(OCC(N)=O)cc3)c3ccccc23)cc1S(=O)(=O)NCC1CCCO1 (stereo unspecified) |  | -44.6% (inactive) |
| COc1ccc(C(C)(C)C)cc1NC(=O)CCN1C(=O)C2CCCCC2C1=O (stereo unspecified) |  | -24.5% [at 12.7 µM] (inactive) |
| CCC(C)N(C(=O)COC(=O)c1nc(Cl)ccc1Cl)C1CCS(=O)(=O)C1 (stereo unspecified) |  | -0.744% [at 0.501 µM] (inactive) |
| Cc1c(C(=O)CN2CCOCC2)[nH]c2ccccc12 | 39.8 µM (active) |  |
| Cc1cc(Br)ccc1NC(=O)Cn1cnc2sc(C)c(S(=O)(=O)N3CCN(C)CC3)c2c1=O |  | -1.64% (inactive) |
| CCc1cc2cc(OC)ccc2nc1SCC(=O)Nc1cc(OC)c(OC)cc1C(=O)O | 50.1 µM (active) |  |
| Cc1cccc(-c2nc(CS(=O)CC(=O)NC(C)CCc3ccccc3)c(C)o2)c1 (stereo unspecified) |  | -5.87% [at 102 µM] (inactive) |
| COc1ccc(NC(=O)C2CCN(c3ccc(Sc4ccc(C)cc4)nn3)CC2)c(OC)c1 |  | -3.36% (inactive) |
| COc1ccccc1-c1nnc(C2CCN(C(=O)c3ccc(Cl)cc3)CC2)o1 |  | 0.515% (inactive) |
| C=CCn1c(CCNC(=O)c2cccs2)n[nH]c1=S | 11.2 µM (active) |  |
| CCc1ccc(NC(=O)CSc2nc3c([nH]c4ccccc43)c(=O)n2-c2cccc(OC)c2)cc1 |  | -2.08% (inactive) |
| Cc1ccc2c(=O)cc(C(=O)Nc3sc4c(c3C(=O)NCc3cccnc3)CCCC4)oc2c1 |  | -3.78% (inactive) |
| COc1ccc(C2C(=O)N(C3CCCCC3)CC(=O)N2Cc2ccccc2Cl)cc1OC (stereo unspecified) |  | -2.55% (inactive) |
| COc1cc(NC(=O)NCC2CCN(Cc3ccc(C)cc3)CC2)cc(OC)c1OC |  | 10.4% (inactive) |
| O=C(Nc1nnc(-c2ccccc2)o1)c1cc(-c2cccs2)nc2ccccc12 | 39.8 µM (active) |  |
| O=C(/C=C/c1ccco1)Nc1cccc(-c2nc3ccccc3[nH]2)c1 | 25.1 µM (active) |  |
| COc1ccc(C23NCCN2C(=O)c2ccccc23)cc1 (stereo unspecified) |  | 28.2% [at 102 µM] (inactive) |
| Cc1ccc(C(=O)Nc2ccccc2F)cc1S(=O)(=O)N1CCOCC1 |  | 0.422% (inactive) |
| COc1ccc(Cc2nc3ccc(C(=O)NCC4CCOCC4)cc3o2)cc1OC |  | 31.4% [at 102 µM] (inactive) |
| CCc1ccccc1OCCSc1nc(-c2cccs2)nc2cc(=O)[nH]n12 |  | 8.02% (inactive) |
| COc1ccc(N2CCN(S(=O)(=O)c3ccc4c(c3)NC(=O)C(C)C(=O)N4)CC2)cc1 (stereo unspecified) |  | -7.4% [at 102 µM] (inactive) |
| Cc1cc(C)n2nc(C(=O)OCC(=O)N(C)CC(=O)Nc3ccc(F)cc3)nc2n1 |  | -2.62% [at 12.7 µM] (inactive) |
| CCCCn1c(N)c(N(CC(C)C)C(=O)CSc2ccc([N+](=O)[O-])cc2)c(=O)[nH]c1=O | 50.1 µM (active) |  |
| CNCC(O)CN1CCN(c2ccccc2OC)CC1 (stereo unspecified) | 50.1 µM (active) |  |
| CCCCC/C=C/C1=CC(=O)C[C@H](c2ccc(Cl)cc2)C1 |  | 8.79% [at 0.501 µM] (inactive) |
| CCOC(=O)c1[nH]c(C)c(CCC(=O)NCc2ccccc2C)c1C |  | 13.7% (inactive) |

| SMILES | Potency | activity, negative = inhibition |
| --- | --- | --- |
| CC(C)(C)c1ccc(C(=O)NCCn2c(N)c(C#N)c3nc4ccccc4nc32)cc1 |  | 23.9% [at 102 µM] (inactive) |
| O=C(COC(=O)CCOc1ccccc1)Nc1cc(S(=O)(=O)N2CCCCC2)ccc1Cl |  | 4.58% [at 2.33 µM] (inactive) |
| CCOc1ccccc1NC(=O)Cn1nnc(C(=O)Nc2ccc(C)c(C)c2)c1N |  | -6.58% (inactive) |
| O=C(Cn1cc(SCc2cccc(Cl)c2)c2ccccc21)N1CCCCC1 |  | 2.69% (inactive) |
| Cc1nc2nc3c(cn2n1)C(=O)CC(c1ccccc1)C3 (stereo unspecified) | 56.2 µM (active) |  |
| COC(=O)c1ccc(NCC(=O)c2ccccc2)cc1 | 50.1 µM (active) |  |
| COCCCNC(=O)/C(C#N)=C/c1c(N2CCCCCC2)nc2ccccn2c1=O |  | 7.66% [at 2.33 µM] (inactive) |
| Cc1ccc(CSCC(=O)N(C)CC(=O)Nc2cccc(F)c2)cc1 |  | 5.8% [at 102 µM] (inactive) |
| Cc1ccc(C(=O)Oc2ccc(C(=S)N3CCOCC3)cc2)cc1 |  | 10.7% [at 2.33 µM] (inactive) |
| COc1ccc(S(=O)(=O)N2CCC(C(=O)N3CCc4ccccc4C3)CC2)cc1OC |  | -13.7% (inactive) |
| CC(C)CC(NS(=O)(=O)c1ccc2c(c1)oc(=O)n2C)C(=O)NCc1ccccc1Cl (stereo unspecified) |  | -21.4% (inactive) |
| CCc1ccccc1NC(=O)CN(C)C(=O)COc1ccc(C)nc1[N+](=O)[O-] |  | 23% (inactive) |
| COC(=O)c1cc2occc2n1Cc1nc(-c2ccc(C)cc2)oc1C |  | -36.5% (inactive) |
| O=C(CSc1nc2ccc([N+](=O)[O-])cc2[nH]1)c1ccc(Cl)cc1 | 5.01 µM (active) |  |
| CCc1nnc(NC(=O)c2cc(S(=O)(=O)N3CCCCC3)ccc2C)s1 |  | -44.8% (inactive) |
| Cc1ccc(-c2nc(CS(=O)(=O)CC(=O)NCc3ccc4c(c3)OCO4)c(C)o2)cc1 |  | 1.88% [at 102 µM] (inactive) |
| O=C(Nc1ccc(F)cc1)N1CCCC(c2nc3c(nnn3Cc3ccccc3Cl)c(=O)[nH]2)C1 (stereo unspecified) | inactive |  |
| CCOc1cc(C(=S)N2CCOCC2)ccc1OS(=O)(=O)c1ccc(Br)cc1 |  | 24% [at 102 µM] (inactive) |
| NC(=O)c1ccsc1NC(=O)COC(=O)Cc1n[nH]c(=O)c2ccccc12 |  | 1.16% [at 0.501 µM] (inactive) |
| C/C(=N\Nc1ncc(Cl)cc1Cl)c1cccs1 |  | -2.14% [at 102 µM] (inactive) |
| Cc1nc(SCc2ccc(F)cc2)c([N+](=O)[O-])[nH]1 | 25.1 µM (active) |  |
| COc1ccc(Br)cc1CNC(=O)c1cc(=O)[nH]c2ccc(S(=O)(=O)N3CCCC3)cc12 |  | -3.57% (inactive) |
| CCn1c(SCC(=O)Nc2cc(C)c(Cl)cc2OC)nnc1-c1ccco1 |  | -6.92% (inactive) |
